We go through seven compounds from PubChem BioAssay (Tox21).

Each structure is given as a SMILES string. Values without a mark were called inactive. Inconclusive results are not listed. The source made the active and inactive calls. Unless noted, the call rests on the fitted dose curve.

A short description of assay [1]: Nuclear factor erythroid 2-related factor 2/antioxidant responsive element (Nrf2/ARE) small molecule agonists: qHTS cell viability counter screen in human keratinocytes (AID 1919968; active means well fitted curve in the direction sought with a large enough effect in the repeat runs; an effect the other way counts as inactive or inconclusive; further: nearly all actives have a fitted effect of over 55% in size; further: potency means the concentration at half of the fitted maximal effect). The method, boiled down: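 Fluorescence read-out from CellTiter-Fluor after 1 h at 37 C. Wells held HaCaT-derived ARE-luciferase reporter cells (1,500/well) treated 23 h with DMSO-dissolved compounds. Run in the same wells as the luciferase agonist read.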

Assay [2] can be described thus: Nuclear factor erythroid 2-related factor 2/antioxidant responsive element (Nrf2/ARE) small molecule agonists: luciferase reporter gene qHTS assay in human keratinocytes (AID 1919969). Further: nearly all actives have a fitted effect of over 35% in size. Further: potency means the concentration at half of the fitted maximal effect.
Assay [3] has as its target KiSS-1 receptor (Homo sapiens) (UniProt Q969F8). As to the kind of experiment: Human kisspeptin (KISS1R) small molecule agonists, calcium flux assay in KISS1R-HEK293 cells (AID 1920064; active means well fitted curve in the direction sought with a large enough effect in the repeat runs; an effect the other way counts as inactive or inconclusive). Put shortly: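 Calcium flux read-out: kinetic fluorescence at Ex/Em=480/540, 1 s intervals over 3 min, after pin-tool compound addition to dye-loaded KISS1R-HEK293 cells. Fifteen concentrations, triplicates.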
(In general: Calcium assays in cells follow changes in intracellular calcium, usually with a dye or a luminescent sensor.)

A short description of assay [4]: G protein-coupled receptor (GPCR) small molecule agonists, calcium flux assay: HEK293 wild type cell line counter screen (AID 1920065). The method, boiled down: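 Agonist mode; 18 h seeding at 37 C, 1 h dye load at 37 C; compounds pinned from DMSO, ATP as positive control; kinetic fluorescence 480/540 nm, 3 min, 1 s reads; 15 concentrations, triplicate.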
A short description of assay [5]: p53 small molecule agonists, cell-based qHTS assay with human liver microsomes (AID 1963577).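 Further: p53 response element beta-lactamase reporter cells with liver microsomes plus NADPH.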 Put shortly:
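16 h, 37 C exposure of p53RE-bla cells to compounds with human liver microsomes and NADPH (0.5 mg/mL final each); detection via LiveBLAzer mixture, 2 h dark at room temperature.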
On the technique in general: qHTS replaces the single test concentration by a dilution series.

Assay [6] is described as follows: p53 small molecule agonists, cell-based qHTS assay with rat liver microsomes (AID 1963578). Put shortly: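 With rat liver microsomes and NADPH present (0.5 mg/mL final each), p53RE-bla cells are treated with compound for 16 h at 37 C. LiveBLAzer detection mixture is then applied for 2 h at room temperature in the dark.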
Assay [7] in a line: p53 small molecule agonists, cell-based qHTS assay with human liver microsomes: qHTS cell viability counter screen (AID 1963579). Further: nearly all actives have a fitted effect of over 45% in size. Put shortly:
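In this multiplexed counter screen, the reporter plates were subsequently treated with CellTiter-Glo so that cell viability, reflected by luminescence, could be recorded for p53RE-bla cells dosed 16 h with compounds under microsomal activation (HLM and NADPH).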

Assay [8] in a line: p53 small molecule agonists, cell-based qHTS assay with rat liver microsomes: qHTS cell viability counter screen (AID 1963580). Further: nearly all actives have a fitted effect of over 45% in size. Put shortly:
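After the beta-lactamase ratio was read, CellTiter-Glo was added to the same wells and luminescence measured at 30 min; cells had been treated 16 h at 37 C with compounds, rat liver microsomes and NADPH (0.5 mg/mL final each).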

Assay [9] in a line: p53 small molecule agonists, cell-based qHTS assay: qHTS cell viability counter screen (AID 1963581). Further: nearly all actives have a fitted effect of over 45% in size. The method, boiled down: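 Cytotoxicity read-out: ATP-based luminescence (CellTiter-Glo, 30 min RT) measured in the same wells as the p53 reporter assay, HCT-116 p53RE-bla cells, 16 h compound exposure at 37 C.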
Assay [10] in a line: p53 small molecule agonists, cell-based qHTS assay (AID 1963582; active means well fitted activation curve with a large enough effect in the signal ratio in the repeat runs, not every such curve was filed as active; the % refers to the signal ratio). The method, boiled down:
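Fluorescence intensity read-out of a beta-lactamase reporter under a p53 response element. Cells were exposed to DMSO-dissolved compounds for 16 h at 37 C, then developed with FRET substrate for 2 h at RT.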

Assay [11] addresses 5-hydroxytryptamine receptor 2A (Homo sapiens) (UniProt P28223). Kind of assay: 5-hydroxytryptamine receptor 2A (HTR2A) small molecule antagonists, cell-based qHTS assay (AID 1963586). Further: nearly all actives have a fitted effect of over 45% in size. Put shortly: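 CHO cells stably expressing human HTR2A were plated for 18 h at 37 C, then loaded with calcium dye for 1 h. Compounds were preincubated 5 min at room temperature before DOI (4 nM solution) was added. Kinetic fluorescence was read for 3 min.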

For assay [12] the target is unchanged. As to the kind of experiment: 5-hydroxytryptamine receptor 2A (HTR2A) small molecule agonists, cell-based qHTS assay (AID 1963587). Further: nearly all actives have a fitted effect of over 30% in size. Further: potency means the concentration at half of the fitted maximal effect. The method, boiled down:
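CHO cells stably expressing human HTR2A, plated 18 h, loaded with calcium dye 1 h at 37 C. Agonist mode: compounds added and intracellular calcium fluorescence recorded kinetically for 2 min at 1 sec intervals.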

For assay [13], the target named is Muscarinic acetylcholine receptor M1 (Homo sapiens) (UniProt P11229). As to the kind of experiment: Cholinergic receptor muscarinic 1 (CHRM1) small molecule antagonists, cell-based qHTS assay (AID 1963588). Further: nearly all actives have a fitted effect of over 40% in size. Put shortly:
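Compounds were tested at 15 concentrations in three independent runs. Dye-loaded CHRM1-CHO cells were exposed 5 min at room temperature before stimulation by acetylcholine added at 50nM. Intracellular calcium was read kinetically on FDSS for 3 min.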

Assay [14] can be described thus: cAMP Responsive Elements (CRE) small molecule agonists, cell-based qHTS assay (AID 1963590). The method, boiled down: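 Beta-lactamase reporter readout: LiveBLAzer B/G FRET substrate, 2 h at room temperature, added after 3 h compound treatment of CRE-bla HEK 293T cells at 37 C/5% CO2.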
Assay [15] in a line: cAMP Responsive Elements (CRE) small molecule antagonists, cell-based qHTS assay (AID 1963591; active means well fitted inhibition curve with a large enough effect in the signal ratio in the repeat runs, not every such curve was filed as active; the % refers to the signal ratio). Put shortly:
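HEK293T CRE-bla; 18 h preincubation; compound pin-transfer; NKH477 0.25 uM final, 3 h, 37 C; LiveBLAzer FRET substrate 2 h RT.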

Assay [16] deals with Beta-2 adrenergic receptor (Homo sapiens) (UniProt P07550). As to the kind of experiment: Adrenergic beta2 receptor (ADRB2) small molecule antagonists, cell-based qHTS assay (AID 1963592). Further: series mostly up to about 92 µM; nearly all actives have a fitted effect of over 50% in size. The method, boiled down:
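Assay format: CHO-ADRB2 cells, 18-20hr seeding at 37C/5% CO2, then compound plus 1nM isoproterenol agonist mix for 0.5hr RT. Homogeneous time-resolved fluorescence cAMP detection after 1hr, expressed as 665/615 nm ratio.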

For assay [17], the target named is D(2) dopamine receptor (Homo sapiens) (UniProt P14416). Kind of assay: Dopamine D2 receptor (DRD2) small molecule agonists, cell-based qHTS assay (AID 1963594). Further: nearly all actives have a fitted effect of over 35% in size. The method, boiled down: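 HEK293 cells stably expressing human DRD2, pre-treated with PDE inhibitor Ro20-1724 (0.1 mM final) and compound 10 min at room temperature, then stimulated with NKH477 (200nM […]) for 30 min. cAMP read by HTRF (665/620 nm).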
Sequence of D(2) dopamine receptor (Homo sapiens) (P14416 whole entry, looked up): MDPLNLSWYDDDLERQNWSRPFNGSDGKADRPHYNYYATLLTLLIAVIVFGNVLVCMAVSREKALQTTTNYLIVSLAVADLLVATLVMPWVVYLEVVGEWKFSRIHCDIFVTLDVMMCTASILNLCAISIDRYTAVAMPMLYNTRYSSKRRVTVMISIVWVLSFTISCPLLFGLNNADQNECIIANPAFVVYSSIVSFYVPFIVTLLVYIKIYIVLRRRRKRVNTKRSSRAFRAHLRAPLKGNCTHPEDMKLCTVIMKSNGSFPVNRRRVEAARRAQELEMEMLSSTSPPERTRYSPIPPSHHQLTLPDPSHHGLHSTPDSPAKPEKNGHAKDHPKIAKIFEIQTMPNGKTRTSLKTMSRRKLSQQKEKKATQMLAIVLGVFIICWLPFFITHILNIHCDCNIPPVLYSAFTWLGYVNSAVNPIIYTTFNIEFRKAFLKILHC

Assay [18] has the same target. Kind of assay: Dopamine D2 receptor (DRD2) small molecule antagonists, cell-based qHTS assay (AID 1963595; active means well fitted inhibition curve with a large enough effect in the signal ratio in the repeat runs, with a control signal flat; the % refers to the signal ratio). Put shortly: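 In this cell-based antagonist screen, compounds act for 10 min at room temperature before a 30 min challenge with 12 nM quinpirole and 200 nM NKH477. cAMP is quantified by HTRF competition in DRD2-HEK293 cells containing 0.1 mM Ro20-1724.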
In assay [19] the target is Muscarinic acetylcholine receptor M1 (Homo sapiens) (UniProt P11229). Kind of assay: Cholinergic receptor muscarinic 1 (CHRM1) small molecule agonists, cell-based qHTS assay (AID 1963589). Further: nearly all actives have a fitted effect of over 35% in size. The method, boiled down: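 Calcium flux read-out: kinetic fluorescence at 1 sec intervals after pin-tool compound addition to dye-loaded CHRM1-CHO cells (human M1). Agonist mode; 15 concentrations tested in triplicate independent runs.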
Sequence of Muscarinic acetylcholine receptor M1 (Homo sapiens) (P11229 whole entry, looked up): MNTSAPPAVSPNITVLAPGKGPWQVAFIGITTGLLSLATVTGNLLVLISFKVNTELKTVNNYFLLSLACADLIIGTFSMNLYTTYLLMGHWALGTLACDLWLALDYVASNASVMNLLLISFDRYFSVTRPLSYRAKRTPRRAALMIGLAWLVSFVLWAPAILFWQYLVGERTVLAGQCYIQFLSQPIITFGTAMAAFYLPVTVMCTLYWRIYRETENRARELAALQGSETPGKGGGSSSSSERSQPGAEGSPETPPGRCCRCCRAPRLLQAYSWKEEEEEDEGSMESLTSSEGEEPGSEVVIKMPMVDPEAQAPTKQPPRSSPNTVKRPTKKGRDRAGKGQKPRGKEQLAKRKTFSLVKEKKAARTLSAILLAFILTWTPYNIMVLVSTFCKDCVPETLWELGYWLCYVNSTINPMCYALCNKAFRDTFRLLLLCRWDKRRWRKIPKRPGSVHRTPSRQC

Sequence of Beta-2 adrenergic receptor (Homo sapiens) (P07550 whole entry, looked up): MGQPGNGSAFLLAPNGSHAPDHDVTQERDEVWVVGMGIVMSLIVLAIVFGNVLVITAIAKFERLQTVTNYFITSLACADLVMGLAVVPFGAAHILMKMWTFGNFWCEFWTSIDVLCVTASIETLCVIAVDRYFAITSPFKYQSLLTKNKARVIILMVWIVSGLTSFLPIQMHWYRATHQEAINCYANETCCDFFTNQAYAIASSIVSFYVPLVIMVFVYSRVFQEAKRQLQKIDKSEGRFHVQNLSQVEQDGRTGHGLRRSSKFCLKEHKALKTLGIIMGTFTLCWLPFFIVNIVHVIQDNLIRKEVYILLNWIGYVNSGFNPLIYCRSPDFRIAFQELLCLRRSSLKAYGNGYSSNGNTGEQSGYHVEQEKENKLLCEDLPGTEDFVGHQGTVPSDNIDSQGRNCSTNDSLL
Sequence of 5-hydroxytryptamine receptor 2A (Homo sapiens) (P28223 whole entry, looked up): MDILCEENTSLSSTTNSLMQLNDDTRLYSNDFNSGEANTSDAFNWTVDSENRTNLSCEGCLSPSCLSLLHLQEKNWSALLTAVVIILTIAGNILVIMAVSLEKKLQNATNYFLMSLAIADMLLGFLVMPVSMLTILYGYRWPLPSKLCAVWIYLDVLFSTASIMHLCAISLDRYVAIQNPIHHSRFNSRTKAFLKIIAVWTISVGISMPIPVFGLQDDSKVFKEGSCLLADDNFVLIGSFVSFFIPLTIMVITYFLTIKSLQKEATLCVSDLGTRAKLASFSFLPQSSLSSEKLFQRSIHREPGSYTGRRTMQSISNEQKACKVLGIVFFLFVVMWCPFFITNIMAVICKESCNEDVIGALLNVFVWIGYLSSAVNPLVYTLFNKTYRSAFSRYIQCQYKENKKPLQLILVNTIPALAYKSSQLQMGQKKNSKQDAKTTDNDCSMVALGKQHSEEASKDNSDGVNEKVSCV
Sequence of KiSS-1 receptor (Homo sapiens) (Q969F8 whole entry, looked up): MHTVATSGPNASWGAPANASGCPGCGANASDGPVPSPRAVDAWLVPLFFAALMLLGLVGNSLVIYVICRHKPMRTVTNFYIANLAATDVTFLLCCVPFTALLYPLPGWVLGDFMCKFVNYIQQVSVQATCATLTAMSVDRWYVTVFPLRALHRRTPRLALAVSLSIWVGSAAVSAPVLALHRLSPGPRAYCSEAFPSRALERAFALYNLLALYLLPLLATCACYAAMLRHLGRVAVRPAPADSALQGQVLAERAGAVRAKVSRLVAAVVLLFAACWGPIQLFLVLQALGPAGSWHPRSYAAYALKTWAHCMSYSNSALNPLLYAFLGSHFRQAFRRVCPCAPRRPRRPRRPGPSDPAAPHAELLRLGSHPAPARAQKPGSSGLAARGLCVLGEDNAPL

In the case of `CCCCC(CC)C(=O)OC(C)C` (stereo unspecified), the Potency entry in assay [1], in assay [2], in assay [5], in assay [6], in assay [7] and in [8] was “inactive” in each case. For the same compound, the Potency entry in assay [9], in assay [10], in assay [11], in [12], in assay [13] and in assay [14] was “inactive” throughout. Besides, the Potency entry in assay [15], in assay [16], in [17] and in assay [18] was “inactive” each time. Also, the outcome in [3] and in assay [4] was inactive.

`CCCCCCCCCC(=O)N(C)C`: the Potency entry in assay [1], in [5], in [6], in assay [7], in assay [8] and in [9] was “inactive” in each case. Moreover, the Potency result in assay [10], in assay [11], in [12], in [13], in assay [19] and in assay [14] was “inactive” each time. Besides, the Potency result in assay [15], in [16], in assay [17] and in assay [18] was “inactive” in each case. In addition, in assay [2], the Potency was 43.9 µM (active). For the same compound, the result in assay [3] and in assay [4] was inactive.

`OCCN(CCO)c1cccc(Cl)c1`: the Potency result in assay [1], in assay [2], in [5], in assay [6], in assay [7] and in assay [8] was “inactive” throughout. For the same compound, the Potency result in assay [9], in [10], in [13], in [19], in assay [14] and in assay [15] was “inactive” in each case. For the same compound, the Potency result in [16], in assay [17] and in assay [18] was “inactive” each time. Also, the result in assay [3] and in [4] was inactive.

Turning to `C=C[C@@H](C)CCC=C(C)C`, the Potency result in assay [1], in assay [2], in assay [5], in [6], in assay [7] and in [8] was “inactive” in each case. In addition, the Potency result in assay [9], in assay [11], in assay [12], in [13], in [19] and in assay [14] was “inactive” in each case. In addition, the Potency result in [15], in [16] and in [17] was “inactive” in each case. Also, the outcome in assay [3] and in assay [4] was inactive.

In the case of `COc1ccc2sc(C(=O)Nc3nnn[nH]3)c(OC(C)C)c2c1`, the figures for the Potency in assay [1] and in assay [2] were 27.2 µM (active) and 24.2 µM (active), respectively. In addition, the outcome in assay [3] and in assay [4] was inactive. For the same compound, the Potency entry in assay [5], in [6], in [7], in assay [8], in assay [9] and in assay [10] was “inactive” each time. Besides, the Potency entry in assay [11], in assay [12], in assay [13], in assay [19] and in assay [18] was “inactive” each time.

With `COc1ccc(OC)c(N=Nc2c(O)ccc3ccccc23)c1`, the Potency in assay [1] is 27.3 µM (active); in [2], 27.3 µM (active); in assay [12], 4.36 µM (active). Moreover, the result in assay [3] and in assay [4] was inactive. In addition, the Potency result in assay [5], in assay [6], in assay [7], in [8], in assay [9] and in assay [10] was “inactive” each time. Moreover, the Potency entry in assay [11], in assay [13], in assay [19], in assay [14], in assay [15] and in [17] was “inactive” each time. In [18], the Potency result is “inactive”.

Take `CCN(CC)CCOCCOC(=O)C1(c2ccccc2)CCCC1`: the Potency entry in assay [1], in assay [2], in assay [5], in assay [6], in assay [7] and in assay [8] was “inactive” each time. The Potency entry in assay [9], in [10], in [12], in assay [19], in assay [14] and in assay [15] was “inactive” each time. For the same compound, the Potency result in assay [16], in assay [17] and in assay [18] was “inactive” throughout. The result in [3] and in assay [4] was inactive.
